Data: PubChem BioAssay AID1508622 (National Center for Advancing Translational Sciences (NCATS), 2021)
Calls of active or inactive are those of the source. Calls come from the whole dose curve; as a rule, active = well fitted activation curve with a large enough effect; inconclusive = small, poorly fitted or top-dose-only effect; inactive = no such curve, though single readings can be large or run the other way.

Experiment: Confirmatory qHTS for Identification of Small Molecule Activators of Huntingtin-Antisense Promoter Activity
Conditions: HEK293 HTT-AS promoter firefly luciferase reporter, 24 h; series mostly up to 57.5 µM
Procedure, shortened: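 Activity normalized between vehicle control (0%) and zero RLU (-100%) from firefly luminescence (Dual-Glo). Compounds, up to 57.5 uM final, incubated 24 h at 37C on HEK293 reporter cells plated 24 h earlier.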
Potency is the fitted concentration of half-maximal effect.

Potency, active:
O=C(C=Cc1ccc(CN(CCO)CCc2c[nH]c3ccccc23)cc1)NO 2130 nM
Cc1ccc(-n2ncc3c(N(CCO)Cc4ccccc4)ncnc32)cc1 1070 nM

Potency, inactive:
COc1cc(CCC(=O)NCc2ccc3c(c2)CCN3C(=O)c2ccccc2)cc(OC)c1OC
CSc1ccc(CCNc2ncnc3onc(C)c23)cc1
Cc1ccc2onc(CC(=O)N3CCN(c4cc(Cl)ccc4C)CC3)c2c1
COc1ccc(N2CCN(C(=O)c3ccc4c(=O)n(CCc5ccc(OC)c(OC)c5)c(=O)[nH]c4c3)CC2)cc1
CCOC(=O)C1CCC(CN(Cc2c(Cl)cccc2Cl)S(=O)(=O)c2ccc(Cl)cc2)CC1 (stereo not given)
O=C(NCc1ccccc1)C(=O)NCC(c1ccco1)S(=O)(=O)c1ccc(Cl)cc1 (stereo not given)
COc1ccc(NC(=O)C(=O)c2cc(C)n(-c3ccc(C)cc3)c2C)cc1Cl
COc1ccc(CCNC(=O)c2ccc3c(c2)CCN3S(=O)(=O)c2ccc(C)cc2)cc1OC
O=C(c1ccc2c(c1)CCN2S(=O)(=O)c1ccc(Cl)cc1)N1CCN(c2ccc(F)cc2)CC1
O=C(NCC(c1cccnc1)N1CCN(Cc2ccccc2)CC1)C(=O)Nc1ccc(Cl)cc1 (stereo not given)
CCOc1ccc(NS(=O)(=O)c2ccc(-c3cc(C)no3)s2)cc1
COc1ccc(S(=O)(=O)N2CCC(C(=O)Nc3ccc(Oc4ccccc4)cc3)CC2)cc1OC
Cc1cc(NC(=O)CCc2nc3cccnc3n2-c2ccccc2)ccc1Br
